# Laboratory results taken from paper PMC4336329 (PLoS ONE, 2015).
# The campaign covered roughly 310,000 compounds. About 2,200 (0.71%) showed an effect of 50% or more. The effect is printed as a negative number. The sample holds strong results, similar compounds and a random draw of the others, so the mix is not that of the screen.
# Target: human ether-à-go-go-related gene (hERG) potassium channel (human, UniProt Q12809)
# Experiment: primary screen, population patch clamp on CHO cells stably expressing hERG; higher = less effect of the substance
# human ether-à-go-go-related gene (hERG) potassium channel, sequence (Q12809 whole entry, looked up): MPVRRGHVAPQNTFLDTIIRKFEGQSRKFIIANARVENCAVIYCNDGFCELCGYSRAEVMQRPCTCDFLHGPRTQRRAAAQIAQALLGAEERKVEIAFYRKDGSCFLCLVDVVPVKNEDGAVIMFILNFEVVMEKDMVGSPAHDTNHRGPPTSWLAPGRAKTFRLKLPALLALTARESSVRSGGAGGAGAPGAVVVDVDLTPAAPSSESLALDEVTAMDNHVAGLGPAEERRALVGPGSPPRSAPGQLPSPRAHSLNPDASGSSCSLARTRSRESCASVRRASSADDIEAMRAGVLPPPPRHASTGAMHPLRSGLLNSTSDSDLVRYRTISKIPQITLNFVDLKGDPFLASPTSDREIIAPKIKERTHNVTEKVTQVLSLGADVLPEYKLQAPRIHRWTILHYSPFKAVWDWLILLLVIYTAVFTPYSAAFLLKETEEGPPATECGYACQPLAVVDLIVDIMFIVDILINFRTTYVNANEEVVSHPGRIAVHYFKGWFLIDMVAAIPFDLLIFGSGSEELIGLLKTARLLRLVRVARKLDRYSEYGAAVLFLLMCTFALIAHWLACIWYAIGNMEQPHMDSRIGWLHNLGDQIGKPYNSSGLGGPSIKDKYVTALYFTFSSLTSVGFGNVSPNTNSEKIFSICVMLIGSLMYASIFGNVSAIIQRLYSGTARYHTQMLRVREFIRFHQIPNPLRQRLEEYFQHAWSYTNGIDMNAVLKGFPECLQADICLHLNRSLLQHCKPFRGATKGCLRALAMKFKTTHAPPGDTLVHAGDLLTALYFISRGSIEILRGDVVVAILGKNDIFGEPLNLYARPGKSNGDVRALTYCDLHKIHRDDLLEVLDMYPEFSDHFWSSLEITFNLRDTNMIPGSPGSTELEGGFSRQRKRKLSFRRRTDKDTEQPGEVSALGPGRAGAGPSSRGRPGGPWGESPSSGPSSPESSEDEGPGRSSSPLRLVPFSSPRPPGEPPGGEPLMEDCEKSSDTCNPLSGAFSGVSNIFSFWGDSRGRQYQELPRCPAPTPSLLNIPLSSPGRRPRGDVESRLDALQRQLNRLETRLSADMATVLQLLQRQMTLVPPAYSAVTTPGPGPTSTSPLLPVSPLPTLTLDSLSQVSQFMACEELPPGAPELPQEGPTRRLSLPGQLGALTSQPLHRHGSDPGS
row,SMILES,"hERG current change (%, negative = inhibition) at 1uM [%]"
1,O=C(CSc1nnc(-c2cccs2)n1-c1ccccc1)NCc1ccco1,-65.9
2,N#CCCN=C(NS(=O)(=O)c1ccccc1)c1ccccc1,2.49
3,O=C(/C=C/c1cccc(F)c1)N1CCN(c2ccccn2)CC1,-68.4
4,C=CCNC(=S)/C(=C(\[O-])c1ccc(Cl)cc1)[n+]1ccccc1,11.2
5,COC(=O)c1ccc(CN2CCC(CO)(Cc3cccc(OC)c3)CC2)cc1,-45.3
6,CCC(=O)Nc1ccc2oc(-c3ccccc3Br)nc2c1,9.07
7,COc1ccc(OCCCC(=O)Nc2nc(C)c(C(C)=O)s2)cc1,10.2
8,COc1cccc(CN2CCCC(C(=O)Nc3ccc(-c4cscn4)cc3)C2)c1 (stereo not drawn),-10.8
9,Cc1ccc(Nc2nc(N)c([N+](=O)[O-])c(NCc3ccccc3)n2)cc1,8.5
10,COc1ccc2cc(C(=O)N3CCCCCC3)sc(=O)c2c1OC,1.33
11,COc1cccc(CC2(CO)CCCN(Cc3ccccc3-c3ccco3)C2)c1 (stereo not drawn),-55.6
12,CC1(C)Cc2cccc(OCC(=O)N3CCN(c4ccccc4)CC3)c2O1,-2.57
13,CC(OC(=O)c1cccs1)C(=O)NC1CCCCC1C (stereo not drawn),-66.1
14,O=C(NCCCN1CCOCC1)c1onc(CSc2ccccc2)c1C(=O)NCCCN1CCOCC1,14.7
15,CC(=O)Nc1ccc(OC(=O)c2cc3cc(Br)cc(Br)c3oc2=O)cc1,5.16
16,COC(=O)c1cc(S(=O)(=O)NCC2CCN(Cc3cccc(Cl)c3)CC2)c[nH]1,5.82
17,COc1ccc(/C=N/N=C(/N)N[N+](=O)[O-])c(OC)c1,7.59
18,O=C(NCCCN1CCCC1=O)C1CCN(S(=O)(=O)c2cccc(C(F)(F)F)c2)CC1,23.6
19,CCn1c2nc(SCCN3CCOCC3)nnc2c2cc(C)cc(C)c21,-69.2

row,SMILES,"hERG current change (%, negative = inhibition) at 1uM [%]"
1,COc1ccc(CNC(=O)C2(CC3CC(c4ccccc4)=NO3)CCN(C(=O)OC(C)(C)C)CC2)cc1 (stereo not drawn),2.59
2,O=Cc1cc([N+](=O)[O-])ccc1N1CCN(Cc2ccc3c(c2)OCO3)CC1,-66.7
3,CCOc1cc(-c2nc3cc(C)ccn3c2NCC2CCCO2)ccc1O (stereo not drawn),-47.3
4,CCCC(=O)NC(=S)Nc1ccc(NC(=O)c2cccs2)cc1,-3.11
5,Cc1cc(-c2ccccc2)cc(C)[n+]1Cc1ccccc1.[O-][Cl+3]([O-])([O-])[O-],6.49
6,CC(C)C[C@H](NC(=O)c1[nH]cnc1C(=O)N[C@@H](Cc1ccccc1)C(=O)OCc1ccccc1)C(=O)OCc1ccccc1,10.2
7,O=S(=O)(NCC(c1ccc2c(c1)OCO2)N1CCOCC1)c1ccc(Br)cc1 (stereo not drawn),12.6
8,CCOc1ccc(/C=N/NC(=O)c2cccc3ccccc23)c(OCC)c1,13.6
9,Cc1cc(CN(C)C(=O)c2ccc(OC3CCN(CCc4ccccc4)CC3)cc2)on1,-77.5
10,COc1ccc2cc(C3(C)NC(=O)N(CC(=O)Nc4c(C)n(C)n(-c5ccccc5)c4=O)C3=O)ccc2c1 (stereo not drawn),0.395
11,O=c1ccc(-c2nc3cc(Cl)ccc3n2Cc2ccccc2)c[nH]1,-45
12,CCC(=O)N1CCN(c2ccc(NC(=O)COc3ccc(CC)cc3)cc2)CC1,10.9
13,CC1CCN(CC(C)OC(=O)c2ccc3c(c2)OCCO3)CC1.Cl (stereo not drawn),3.75
14,Cc1ccc(C(=O)NCCN2C3=NC[C@H](C(C)C)N3C[C@H]2Cc2ccc(O)cc2)cc1Br,0.0506
15,CC(=O)c1ccc(-c2ccc(C(=O)NC3CC(C)(C)NC(C)(C)C3)o2)cc1,-71.1
16,COc1ccccc1/C=C/CN1CCC(Oc2ccc(C(=O)N3CCCC3)cc2)CC1,10.1
17,O=C1c2ccccc2C(=O)N1OCc1ccc(Cl)cc1,8.72
18,Cc1cc(C)n(Cc2ccccc2)c(=O)c1S(=O)(=O)c1ccccc1,3.34
19,CCC(NC(=O)OCc1ccccc1)C(=O)Oc1ccc2ccc(=O)oc2c1 (stereo not drawn),18.8

row,SMILES,"hERG current change (%, negative = inhibition) at 1uM [%]"
1,O=C(NCCCn1ccnc1)c1cccc(Br)c1,6.56
2,O=C(OCC(=O)N1CCCC1)c1ccc(S(=O)(=O)Nc2ccccc2)cc1,-0.807
3,Cc1ccc(-c2nnn(CC(=O)N(c3ccc4c(c3)OCCO4)C(C(=O)NCC3CCCO3)c3ccc(F)cc3)n2)o1 (stereo not drawn),10.9
4,O=C(O)CCCCCCCCCCCc1ccccc1,12.7
5,COc1ccc(C2CC(=O)C=C(NCc3ccc4c(c3)OCO4)C2)cc1 (stereo not drawn),-32.6
6,NC(=O)c1ccc(NC(=O)CCC(=O)c2cccs2)cc1,9.21
7,Cc1nn2c(-c3ccc(Cl)cc3Cl)nnc2s1,-0.908
8,COc1ccc(CCNC(=O)COC(=O)/C=C/c2cccs2)cc1OC,11.7
9,O=C(NC1CCN(Cc2cccc([N+](=O)[O-])c2)CC1)c1ccccc1,-3.19
10,COc1ccccc1C(=O)N/N=C/c1cnc2ccccc2n1,6.27
11,CCCn1c(=O)c(C(=O)c2ccccc2)nc2ccccc21,-0.484
12,O=C(CN1CCN(C(=O)C2CC2)CC1)Nc1cc(C(F)(F)F)cc(C(F)(F)F)c1,-5.9
13,CCOC(=O)N1CCN(c2ncnc3c2oc2nc(C(C)C)c4c(c23)CCC4)CC1,6.16
14,CCc1nnc(NC(=O)C2COc3ccccc3O2)s1 (stereo not drawn),2.41
15,COc1ccc(C(=O)NC(=S)N2CCCCC2)cc1[N+](=O)[O-],5.8
16,COc1ccccc1NC(=O)CN1CCN(CC(=O)Nc2ccc(C)c(F)c2)CC1,-49.1
17,Cc1ccc(OCCC(=O)OCC(=O)c2c(N)n(CC(C)C)c(=O)n(C)c2=O)cc1,-42.3
18,CCN(CC(=O)NCc1ccc(Cl)cc1)C(=O)/C=C/c1ccc(C#N)cc1,-52.1
19,CCOc1ccccc1CN1CCCC(C(=O)c2cc(F)ccc2F)C1 (stereo not drawn),-16.6
